# Legend:
# Assay in all cases: DAPPL (digital affinity profiling via proximity ligation, sequencing); 10 mM Tris-HCl pH 7.5, 50 mM NaCl, 1 mM DTT, 4% glycerol, room temperature, 30 min; GST-TFs on glutathione beads, 16-mer random dsDNA library, 0.1% formaldehyde crosslink after washing; high values mean tight binding
# FLI1 = target: T1, FLI1 (Homo sapiens, UniProt Q01543 1-452); details: protein: recombinant; tags: N-terminal GST; dsDNA, one strand shown
# T1 sequence: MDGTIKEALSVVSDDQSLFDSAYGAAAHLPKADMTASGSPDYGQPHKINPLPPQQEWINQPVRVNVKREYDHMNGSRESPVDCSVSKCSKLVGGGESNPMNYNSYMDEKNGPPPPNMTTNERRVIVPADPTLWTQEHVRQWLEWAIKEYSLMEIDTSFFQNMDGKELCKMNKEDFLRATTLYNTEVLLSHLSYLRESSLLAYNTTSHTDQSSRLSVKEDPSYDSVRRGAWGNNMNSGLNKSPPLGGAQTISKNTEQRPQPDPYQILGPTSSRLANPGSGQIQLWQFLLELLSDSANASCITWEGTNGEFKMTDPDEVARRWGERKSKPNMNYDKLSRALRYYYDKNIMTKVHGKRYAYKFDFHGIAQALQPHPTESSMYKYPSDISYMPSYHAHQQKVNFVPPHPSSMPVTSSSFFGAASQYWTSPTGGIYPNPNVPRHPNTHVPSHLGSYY
# Method in brief: (§1)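 A tag-only sample was pooled with DNA-barcoded human transcription factors that had been expressed in yeast as GST fusions and captured on glutathione beads. The pools were incubated for 30 min at room temperature with 200 nmole of a random double-stranded 16-mer DNA library in Tris/NaCl/DTT/glycerol buffer, then washed, crosslinked with 0.1% formaldehyde, proximity-ligated (BsaI/T4 ligase, 1 h, 37 °C), PCR-amplified and sequenced on an Illumina NextSeq500. Binding signal is each hexamer's read frequency for a factor divided by its frequency for the tag-only sample.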
# ELK1 = target: T2, ELK1 (Homo sapiens, UniProt P19419 1-428); details: protein: recombinant; tags: N-terminal GST; dsDNA, one strand shown
# T2 sequence: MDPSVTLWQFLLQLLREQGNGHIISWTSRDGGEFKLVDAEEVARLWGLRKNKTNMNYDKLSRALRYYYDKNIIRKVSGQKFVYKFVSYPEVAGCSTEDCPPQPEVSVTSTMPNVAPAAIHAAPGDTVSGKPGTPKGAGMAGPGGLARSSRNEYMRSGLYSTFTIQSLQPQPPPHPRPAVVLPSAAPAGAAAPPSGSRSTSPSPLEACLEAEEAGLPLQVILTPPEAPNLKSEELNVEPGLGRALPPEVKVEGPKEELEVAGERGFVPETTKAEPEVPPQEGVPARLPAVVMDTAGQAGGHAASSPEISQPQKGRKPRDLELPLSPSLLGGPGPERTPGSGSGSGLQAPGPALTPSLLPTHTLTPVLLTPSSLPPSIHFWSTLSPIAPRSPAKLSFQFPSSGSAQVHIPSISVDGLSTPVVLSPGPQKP
# Method in brief: as §1
# GABPA = target: T3, GABPA (Homo sapiens, UniProt Q06546 1-454); details: protein: recombinant; tags: N-terminal GST; dsDNA, one strand shown
# T3 sequence: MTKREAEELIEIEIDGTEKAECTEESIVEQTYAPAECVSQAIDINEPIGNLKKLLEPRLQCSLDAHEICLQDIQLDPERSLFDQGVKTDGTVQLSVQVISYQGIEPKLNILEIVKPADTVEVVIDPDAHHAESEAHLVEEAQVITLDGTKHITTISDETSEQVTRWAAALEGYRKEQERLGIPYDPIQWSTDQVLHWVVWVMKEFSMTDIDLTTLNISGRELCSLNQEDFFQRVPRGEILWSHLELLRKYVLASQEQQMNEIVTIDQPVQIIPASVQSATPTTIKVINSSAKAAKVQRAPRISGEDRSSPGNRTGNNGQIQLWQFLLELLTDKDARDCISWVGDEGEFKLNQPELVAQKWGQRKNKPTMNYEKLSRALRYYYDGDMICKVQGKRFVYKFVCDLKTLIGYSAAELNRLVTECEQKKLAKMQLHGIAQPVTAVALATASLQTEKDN
# Method in brief: as §1
# ERG = target: T4, ERG (Homo sapiens, UniProt P11308 1-479); details: protein: recombinant; tags: N-terminal GST; dsDNA, one strand shown
# T4 sequence: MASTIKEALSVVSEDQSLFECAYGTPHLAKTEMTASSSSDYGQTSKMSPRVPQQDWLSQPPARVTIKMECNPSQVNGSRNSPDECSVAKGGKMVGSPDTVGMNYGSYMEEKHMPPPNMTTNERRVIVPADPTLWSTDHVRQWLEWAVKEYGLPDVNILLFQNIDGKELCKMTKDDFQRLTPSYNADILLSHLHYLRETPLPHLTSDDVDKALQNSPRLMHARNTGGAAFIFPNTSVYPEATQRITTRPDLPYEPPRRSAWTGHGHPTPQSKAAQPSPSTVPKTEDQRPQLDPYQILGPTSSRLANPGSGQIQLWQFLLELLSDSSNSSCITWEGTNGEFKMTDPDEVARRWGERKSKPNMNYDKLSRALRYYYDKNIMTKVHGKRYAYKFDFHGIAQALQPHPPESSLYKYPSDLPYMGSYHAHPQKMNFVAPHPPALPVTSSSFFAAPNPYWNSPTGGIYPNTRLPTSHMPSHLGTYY
# Method in brief: as §1
# ELF1 = ELF1 (Homo sapiens, UniProt P32519 1-619); details: protein: recombinant; tags: N-terminal GST; dsDNA, one strand shown
# Method in brief: as §1
# EHF = target: T5, EHF (Homo sapiens, UniProt Q9NZC4 1-300); details: protein: recombinant; tags: N-terminal GST; dsDNA, one strand shown
# T5 sequence: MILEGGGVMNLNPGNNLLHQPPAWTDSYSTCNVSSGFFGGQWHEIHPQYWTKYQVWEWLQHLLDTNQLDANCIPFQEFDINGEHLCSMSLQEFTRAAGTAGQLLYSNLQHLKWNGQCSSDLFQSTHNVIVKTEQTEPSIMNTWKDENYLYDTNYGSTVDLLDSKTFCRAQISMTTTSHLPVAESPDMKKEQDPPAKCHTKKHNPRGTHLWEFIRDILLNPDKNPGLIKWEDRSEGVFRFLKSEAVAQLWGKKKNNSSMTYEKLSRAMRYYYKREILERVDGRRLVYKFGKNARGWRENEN
# Method in brief: as §1
# SPI1 = SPI1 (Homo sapiens, UniProt P17947 1-270); details: protein: recombinant; tags: N-terminal GST; dsDNA, one strand shown
# Method in brief: as §1
# SPIB = SPIB (Homo sapiens, UniProt Q01892 1-262); details: protein: recombinant; tags: N-terminal GST; dsDNA, one strand shown
# Method in brief: as §1
# ELK3 = target: T6, ELK3 (Homo sapiens, UniProt P41970 1-407); details: protein: recombinant; tags: N-terminal GST; dsDNA, one strand shown
# T6 sequence: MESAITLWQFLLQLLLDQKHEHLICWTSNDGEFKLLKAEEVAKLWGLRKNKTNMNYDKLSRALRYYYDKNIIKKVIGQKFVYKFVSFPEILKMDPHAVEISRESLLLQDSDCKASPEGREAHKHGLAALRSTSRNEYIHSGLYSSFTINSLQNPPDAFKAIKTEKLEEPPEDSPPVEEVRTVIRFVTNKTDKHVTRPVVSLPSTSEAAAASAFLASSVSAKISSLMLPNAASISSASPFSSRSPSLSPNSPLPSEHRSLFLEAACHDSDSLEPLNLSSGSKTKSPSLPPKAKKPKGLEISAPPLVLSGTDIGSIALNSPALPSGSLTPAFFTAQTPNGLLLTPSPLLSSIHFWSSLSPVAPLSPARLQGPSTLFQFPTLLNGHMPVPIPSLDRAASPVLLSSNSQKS
# Method in brief: as §1
# FEV = target: T7, FEV (Homo sapiens, UniProt Q99581 1-238); details: protein: recombinant; tags: N-terminal GST; dsDNA, one strand shown
# T7 sequence: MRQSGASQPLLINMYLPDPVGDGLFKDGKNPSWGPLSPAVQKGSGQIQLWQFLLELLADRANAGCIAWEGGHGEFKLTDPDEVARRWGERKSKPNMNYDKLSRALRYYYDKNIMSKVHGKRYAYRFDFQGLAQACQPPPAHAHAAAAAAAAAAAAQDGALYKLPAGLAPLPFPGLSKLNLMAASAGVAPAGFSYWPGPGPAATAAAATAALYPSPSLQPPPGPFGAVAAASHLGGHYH
# Method in brief: as §1
# ETV5 = ETV5 (Homo sapiens, UniProt P41161 1-510); details: protein: recombinant; tags: N-terminal GST; dsDNA, one strand shown
# Method in brief: as §1
# HSF1 = HSF1 (Homo sapiens, UniProt Q00613 1-529); details: protein: recombinant; tags: N-terminal GST; chain copies: 3; dsDNA, one strand shown
# Method in brief: as §1
# SPIC = target: T8, SPIC (Homo sapiens, UniProt Q8N5J4 1-248); details: protein: recombinant; tags: N-terminal GST; dsDNA, one strand shown
# T8 sequence: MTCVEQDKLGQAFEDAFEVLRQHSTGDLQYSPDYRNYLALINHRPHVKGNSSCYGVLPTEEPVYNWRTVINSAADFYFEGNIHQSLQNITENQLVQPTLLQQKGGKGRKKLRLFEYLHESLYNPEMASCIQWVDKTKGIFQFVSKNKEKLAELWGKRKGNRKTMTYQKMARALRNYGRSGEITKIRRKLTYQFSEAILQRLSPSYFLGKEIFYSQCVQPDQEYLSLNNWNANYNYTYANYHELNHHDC
# Method in brief: as §1
# ELF4 = ELF4 (Homo sapiens, UniProt Q99607 1-663); details: protein: recombinant; tags: N-terminal GST; dsDNA, one strand shown
# Method in brief: as §1
# ELK4 = target: T9, ELK4 (Homo sapiens, UniProt P28324-2 1-405); details: protein: recombinant; tags: N-terminal GST; dsDNA, one strand shown
# T9 sequence: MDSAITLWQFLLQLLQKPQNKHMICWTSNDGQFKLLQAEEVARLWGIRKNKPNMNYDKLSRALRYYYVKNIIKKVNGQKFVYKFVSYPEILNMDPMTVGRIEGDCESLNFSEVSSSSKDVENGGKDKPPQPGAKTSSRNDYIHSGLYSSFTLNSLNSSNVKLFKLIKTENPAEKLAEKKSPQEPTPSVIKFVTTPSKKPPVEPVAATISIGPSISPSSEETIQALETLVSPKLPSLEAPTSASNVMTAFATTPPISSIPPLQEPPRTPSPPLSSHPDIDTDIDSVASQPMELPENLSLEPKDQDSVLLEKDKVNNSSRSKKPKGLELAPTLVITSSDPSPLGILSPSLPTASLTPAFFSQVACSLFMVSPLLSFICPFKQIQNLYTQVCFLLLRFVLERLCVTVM
# Method in brief: as §1
# ETV2 = target: T10, ETV2 (Homo sapiens, UniProt O00321 1-342); details: protein: recombinant; tags: N-terminal GST; dsDNA, one strand shown
# T10 sequence: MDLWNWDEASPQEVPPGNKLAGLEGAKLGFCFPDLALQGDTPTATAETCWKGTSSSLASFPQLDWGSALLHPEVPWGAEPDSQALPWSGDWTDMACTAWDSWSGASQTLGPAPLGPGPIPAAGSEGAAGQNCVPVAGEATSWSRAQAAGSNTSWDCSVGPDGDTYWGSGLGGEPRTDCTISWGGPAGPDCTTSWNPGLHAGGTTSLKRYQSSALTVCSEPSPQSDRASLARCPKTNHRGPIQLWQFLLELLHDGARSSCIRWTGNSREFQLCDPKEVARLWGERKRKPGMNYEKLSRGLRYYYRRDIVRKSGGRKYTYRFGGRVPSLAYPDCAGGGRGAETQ
# Method in brief: as §1
# ELF3 = target: T11, ELF3 (Homo sapiens, UniProt P78545 1-371); details: protein: recombinant; tags: N-terminal GST; dsDNA, one strand shown
# T11 sequence: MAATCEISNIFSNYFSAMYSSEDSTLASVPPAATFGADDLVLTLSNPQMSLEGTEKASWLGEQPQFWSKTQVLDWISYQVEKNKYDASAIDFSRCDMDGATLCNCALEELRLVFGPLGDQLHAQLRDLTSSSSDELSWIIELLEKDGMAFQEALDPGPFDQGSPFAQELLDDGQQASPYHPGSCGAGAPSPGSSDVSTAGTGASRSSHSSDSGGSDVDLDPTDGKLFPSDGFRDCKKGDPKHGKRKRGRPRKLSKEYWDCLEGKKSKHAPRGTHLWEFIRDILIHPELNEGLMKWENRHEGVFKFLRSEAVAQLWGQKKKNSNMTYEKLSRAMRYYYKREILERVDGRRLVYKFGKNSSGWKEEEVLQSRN
# Method in brief: as §1
# ETV1 = ETV1 (Homo sapiens, UniProt P50549 1-477); details: protein: recombinant; tags: N-terminal GST; dsDNA, one strand shown
# Method in brief: as §1
# Sequence of HSF1 (Q00613 whole entry): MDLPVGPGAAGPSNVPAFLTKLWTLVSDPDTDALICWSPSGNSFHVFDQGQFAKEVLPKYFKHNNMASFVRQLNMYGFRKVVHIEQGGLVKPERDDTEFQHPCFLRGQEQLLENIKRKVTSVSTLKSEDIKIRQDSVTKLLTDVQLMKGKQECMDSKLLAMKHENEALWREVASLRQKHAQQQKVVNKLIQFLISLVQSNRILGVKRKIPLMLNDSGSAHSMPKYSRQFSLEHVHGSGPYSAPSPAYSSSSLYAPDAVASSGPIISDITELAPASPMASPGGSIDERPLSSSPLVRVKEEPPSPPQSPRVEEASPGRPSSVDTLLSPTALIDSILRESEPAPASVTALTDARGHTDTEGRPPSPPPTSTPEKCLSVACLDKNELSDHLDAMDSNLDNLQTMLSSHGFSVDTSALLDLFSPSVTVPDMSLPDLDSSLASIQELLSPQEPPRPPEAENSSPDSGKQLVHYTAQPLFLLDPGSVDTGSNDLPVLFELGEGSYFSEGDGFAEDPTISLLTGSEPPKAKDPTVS
# Sequence of ELF1 (P32519 whole entry): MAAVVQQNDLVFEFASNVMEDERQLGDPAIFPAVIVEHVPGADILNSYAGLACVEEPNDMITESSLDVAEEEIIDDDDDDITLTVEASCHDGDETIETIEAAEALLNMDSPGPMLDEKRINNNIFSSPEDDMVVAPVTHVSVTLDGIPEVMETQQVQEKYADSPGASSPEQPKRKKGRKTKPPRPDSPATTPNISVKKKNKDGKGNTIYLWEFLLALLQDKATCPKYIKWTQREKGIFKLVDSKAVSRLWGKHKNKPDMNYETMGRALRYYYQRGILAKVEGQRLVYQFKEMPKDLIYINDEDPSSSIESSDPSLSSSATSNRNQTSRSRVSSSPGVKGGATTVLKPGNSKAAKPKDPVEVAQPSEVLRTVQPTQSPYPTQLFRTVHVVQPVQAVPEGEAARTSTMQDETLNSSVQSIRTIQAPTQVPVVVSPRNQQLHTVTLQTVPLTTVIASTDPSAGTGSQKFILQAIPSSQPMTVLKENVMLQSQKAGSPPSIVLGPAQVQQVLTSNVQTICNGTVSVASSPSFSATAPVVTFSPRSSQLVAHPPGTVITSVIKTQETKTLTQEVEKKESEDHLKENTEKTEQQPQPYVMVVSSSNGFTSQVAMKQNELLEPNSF
# Sequence of ETV1 (P50549 whole entry): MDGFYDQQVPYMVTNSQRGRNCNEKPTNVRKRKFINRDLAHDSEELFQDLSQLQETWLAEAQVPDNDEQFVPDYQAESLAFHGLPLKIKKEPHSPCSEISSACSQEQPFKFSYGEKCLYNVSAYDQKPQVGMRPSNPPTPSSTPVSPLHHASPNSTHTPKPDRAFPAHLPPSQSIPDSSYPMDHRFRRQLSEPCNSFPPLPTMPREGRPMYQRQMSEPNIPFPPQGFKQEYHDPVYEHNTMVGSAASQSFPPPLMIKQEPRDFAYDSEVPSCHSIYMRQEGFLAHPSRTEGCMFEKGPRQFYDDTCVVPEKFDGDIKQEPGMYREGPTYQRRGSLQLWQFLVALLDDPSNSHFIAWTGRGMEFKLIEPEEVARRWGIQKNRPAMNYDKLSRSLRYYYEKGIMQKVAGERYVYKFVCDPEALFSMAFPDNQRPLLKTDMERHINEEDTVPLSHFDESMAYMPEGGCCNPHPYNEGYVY
# Sequence of SPIB (Q01892 whole entry): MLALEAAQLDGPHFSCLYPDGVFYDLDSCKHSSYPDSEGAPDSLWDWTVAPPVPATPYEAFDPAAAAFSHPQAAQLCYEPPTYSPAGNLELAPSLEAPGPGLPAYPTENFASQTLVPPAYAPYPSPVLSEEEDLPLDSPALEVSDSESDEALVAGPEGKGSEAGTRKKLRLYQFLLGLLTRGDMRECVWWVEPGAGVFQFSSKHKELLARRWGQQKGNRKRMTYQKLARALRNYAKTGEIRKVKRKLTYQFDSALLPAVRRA
# Sequence of ELF4 (Q99607 whole entry): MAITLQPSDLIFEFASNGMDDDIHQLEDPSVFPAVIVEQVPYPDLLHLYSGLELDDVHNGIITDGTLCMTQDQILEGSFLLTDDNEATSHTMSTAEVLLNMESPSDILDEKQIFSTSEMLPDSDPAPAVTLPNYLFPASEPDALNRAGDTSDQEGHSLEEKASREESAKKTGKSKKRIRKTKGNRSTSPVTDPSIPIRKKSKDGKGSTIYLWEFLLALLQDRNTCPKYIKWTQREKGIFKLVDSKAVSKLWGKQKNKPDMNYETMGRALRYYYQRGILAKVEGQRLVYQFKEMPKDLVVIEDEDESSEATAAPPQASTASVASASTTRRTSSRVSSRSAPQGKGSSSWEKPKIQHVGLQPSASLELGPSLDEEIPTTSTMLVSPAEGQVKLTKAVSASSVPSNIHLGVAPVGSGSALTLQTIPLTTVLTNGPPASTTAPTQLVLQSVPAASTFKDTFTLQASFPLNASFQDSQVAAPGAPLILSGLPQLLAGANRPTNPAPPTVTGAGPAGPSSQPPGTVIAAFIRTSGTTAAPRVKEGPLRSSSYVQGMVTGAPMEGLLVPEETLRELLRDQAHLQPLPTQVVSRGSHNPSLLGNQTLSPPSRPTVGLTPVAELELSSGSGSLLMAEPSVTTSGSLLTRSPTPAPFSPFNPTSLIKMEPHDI
# Sequence of ETV5 (P41161 whole entry): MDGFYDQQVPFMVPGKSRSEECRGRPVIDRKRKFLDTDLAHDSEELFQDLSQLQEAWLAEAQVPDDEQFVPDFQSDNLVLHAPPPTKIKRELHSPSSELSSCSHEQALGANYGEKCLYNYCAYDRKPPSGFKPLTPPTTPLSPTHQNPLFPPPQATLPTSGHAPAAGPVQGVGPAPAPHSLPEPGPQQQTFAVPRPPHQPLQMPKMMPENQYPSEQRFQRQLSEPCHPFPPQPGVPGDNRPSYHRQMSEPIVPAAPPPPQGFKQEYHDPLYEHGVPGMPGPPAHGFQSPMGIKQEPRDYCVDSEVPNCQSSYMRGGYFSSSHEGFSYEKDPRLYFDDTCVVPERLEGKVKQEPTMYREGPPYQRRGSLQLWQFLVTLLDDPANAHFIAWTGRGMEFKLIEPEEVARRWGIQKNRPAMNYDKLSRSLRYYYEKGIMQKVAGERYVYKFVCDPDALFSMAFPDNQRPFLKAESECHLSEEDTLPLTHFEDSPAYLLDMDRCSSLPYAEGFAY
sequence,measurement,setting,value
TGTACG,binding signal,FLI1,"1.18 fold enrichment (6-mer frequency, TF over GST control)"
same,binding signal,ELK1,"1.23 fold enrichment (6-mer frequency, TF over GST control)"
same,binding signal,GABPA,"1.08 fold enrichment (6-mer frequency, TF over GST control)"
same,binding signal,ERG,"1.15 fold enrichment (6-mer frequency, TF over GST control)"
same,binding signal,ELF1,"1.11 fold enrichment (6-mer frequency, TF over GST control)"
same,binding signal,EHF,"1.12 fold enrichment (6-mer frequency, TF over GST control)"
same,binding signal,SPI1,"1.19 fold enrichment (6-mer frequency, TF over GST control)"
same,binding signal,SPIB,"1.1 fold enrichment (6-mer frequency, TF over GST control)"
same,binding signal,ELK3,"1.23 fold enrichment (6-mer frequency, TF over GST control)"
same,binding signal,FEV,"1.2 fold enrichment (6-mer frequency, TF over GST control)"
same,binding signal,ETV5,"1.23 fold enrichment (6-mer frequency, TF over GST control)"
same,binding signal,HSF1,"1.01 fold enrichment (6-mer frequency, TF over GST control)"
same,binding signal,SPIC,"1.23 fold enrichment (6-mer frequency, TF over GST control)"
same,binding signal,ELF4,"1.2 fold enrichment (6-mer frequency, TF over GST control)"
same,binding signal,ELK4,"1.34 fold enrichment (6-mer frequency, TF over GST control)"
same,binding signal,ETV2,"1.13 fold enrichment (6-mer frequency, TF over GST control)"
same,binding signal,ELF3,"1.13 fold enrichment (6-mer frequency, TF over GST control)"
same,binding signal,ETV1,"1.24 fold enrichment (6-mer frequency, TF over GST control)"
